The text below walks through data of PubChem BioAssay (NCATS).

Inconclusive results are not listed. Active and inactive are the calls of the source. Calls come from the whole dose curve.
% is set by controls: 0 for no effect and ±100 for the full control effect.

One test can be described thus: Primary qHTS for Huh7 cytotoxicity: counterscreen for inhibitors of MERS-S pseudotyped particle cell entry (AID 1479147). Conditions: cell viability read-out; series mostly up to 57.1 µM; activity change, negative = cytotoxicity: at the top concentration. A general note: Quantitative high-throughput screening tests each substance at several concentrations.
As for `COc1nc2ccc(Br)cc2cc1[C@@H](c1ccccc1)[C@@](O)(CCN(C)C)c1cccc2ccccc12`, the “activity change, negative = cytotoxicity” value is 2.72% (inactive).

Regarding `COc1cc(N)cn[n+]1-c1ccccc1`, the outcome was inactive. On the same count and under the same terms, with `CON=C1C[C@]2(C[C@@H]3C[C@@H](C/C=C(\C)C[C@@H](C)/C=C/C=C4\CO[C@@H]5[C@H](O)C(C)=C[C@@H](C(=O)O3)[C@]45O)O2)O[C@H](/C(C)=C/C(C)C)[C@H]1C` the entry was “inactive”. As for `OC(c1ccccc1)(c1ccccc1)C12CC[N+](CCOCc3ccccc3)(CC1)CC2`, the “activity change, negative = cytotoxicity” value is -1.73% (inactive).

The nature of a further test: Primary qHTS for inhibitors of MERS-S pseudo-typed particle cell entry (AID 1479149). Note: nearly all actives have a fitted effect of over 60% in size. To be noted: MERS-S pseudotyped particle entry, luciferase; series mostly up to 57.1 µM; activity change, negative = inhibition: at the top concentration.
Consider `CC(=O)N(CC(C)C(=O)O)c1c(I)cc(I)c(N)c1I` (centres undefined), for which the result was inactive.

For the compound `O=C(c1ccc(F)c(F)c1Nc1ccc(I)cc1F)N1CC(O)([C@@H]2CCCCN2)C1`, the “activity change, negative = inhibition” value was -5.47% (inactive).

Consider `O=C(Nc1ccc(O)cc1)c1ccccc1O`, for which the “activity change, negative = inhibition” value was -10.3% (inactive). In the case of `COC(=O)[C@H]1[C@H]2C[C@@H]3c4[nH]c5cc(OC)ccc5c4CCN3C[C@H]2C[C@@H](OC(=O)/C=C/c2cc(OC)c(OC)c(OC)c2)[C@@H]1OC`, the “activity change, negative = inhibition” value is -35.4% [at 15.3 µM] (inactive).

As for `Cc1c(C)c2c(c(C)c1OC(=O)CCC(=O)O)CC[C@@](C)(CCC[C@H](C)CCC[C@H](C)CCCC(C)C)O2`, the “activity change, negative = inhibition” value was 1.14% (inactive). Turning to `C#C[C@]1(OC(C)=O)CC[C@H]2[C@@H]3CCC4=CC(=O)CC[C@@H]4[C@H]3CC[C@@]21C`, the call was inactive. For the compound `CCCCN(CCCC)C(=S)[S-].CCCCN(CCCC)C(=S)[S-].[Zn+2]`, the compound was called inactive.

As to `CC(OC(=O)NCC1(CC(=O)O)CCCCC1)OC(=O)C(C)C` (centres undefined), the call was inactive. As for `CC1CCCC(C)N1C(=S)Nc1cccc(C(F)(F)F)c1` (centres undefined), the “activity change, negative = inhibition” value is 3.92% (inactive).

Regarding `CCN(CC)CCOc1ccc2nc(N(C)C)sc2c1`, the “outcome” value is “inactive [at 114 µM]”.
